Experimental data published in the supplement of paper PMC12350171.
Where a name gives a salt, the structure may show the parent alone.

System: Haemophilus parainfluenzae
Assay: growth AUC normalised to DMSO control (fraction of control); higher = less growth inhibition, active = hit call of the paper
Details: 20 µM;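 active = AUC significantly below DMSO controls by Student t-fit with adjusted P under 0.01; inactive = not significantly reduced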
Method in brief: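 For the AUC endpoint, growth curves were integrated by the trapezoidal rule up to the exponential-to-stationary transition and normalised to DMSO controls on the same plate. The curves came from OD578 readings taken hourly for 24 h, in three biological replicates. Pathogens had been passaged anaerobically twice and inoculated at an OD578 of 0.01 into pre-reduced mGAM plates carrying 20 μM compound and 1% DMSO, sealed with breathable membranes. Medium for Haemophilus parainfluenzae also contained hemin and NAD.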

Structure (SMILES) | growth AUC normalised to DMSO control
CN(C)CCC[C@@]1(c2ccc(F)cc2)OCc2cc(C#N)ccc21 [Escitalopram oxalate] | 1.03 (inactive)
C[C@H](N)[C@H](O)c1cccc(O)c1 [Metaraminol bitartrate] | 0.968 (inactive)
Nc1nc(O)c2ncn(CCC(CO)CO)c2n1 [Penciclovir] | 0.944 (inactive)
C[C@]12CC[C@H]3[C@@H](CCC4=CC(=O)CC[C@@]43C)[C@@H]1CC[C@@H]2C(=O)CO [Deoxycorticosterone] | 1.04 (inactive)
O=C(NCC1CCCCN1)c1cc(OCC(F)(F)F)ccc1OCC(F)(F)F (centres undefined) [Flecainide acetate] | 0.99 (inactive)
CC(C[N+](C)(C)C)OC(N)=O (centres undefined) [Bethanechol chloride] | 1 (inactive)
O=C(c1ccc(OCCN2CCCCC2)cc1)c1c(-c2ccc(O)cc2)sc2cc(O)ccc12 [Raloxifene hydrochloride] | 0.974 (inactive)
O=C(Nc1ccccc1)OCC(CN1CCCCC1)OC(=O)Nc1ccccc1 (centres undefined) [Diperodon hydrochloride] | 1.02 (inactive)
CCN(CC)CCNC(=O)c1ccc(N)cc1 [Procainamide hydrochloride] | 0.983 (inactive)
Cc1c(C)c2c(c(C)c1O)CCC(C)(C(=O)O)O2 (centres undefined) [Trolox] | 1 (inactive)
CCC(=O)OCC(=O)[C@@]1(OC(=O)CC)[C@H](C)C[C@H]2[C@H]3[C@H]([C@@H](O)C[C@@]21C)[C@@]1(C)C=CC(=O)C=C1C[C@H]3Cl [Alclometasone dipropionate] | 1.02 (inactive)
CC(=O)Oc1cc(C(F)(F)F)ccc1C(=O)O [Triflusal] | 0.819 (inactive)
COc1cc(NS(=O)(=O)c2ccc(N)cc2)nc(OC)n1 [Sulfadimethoxine] | 0.98 (inactive)
COC(=O)C1=C(C)NC(C)=C(C(=O)OCCN(C)Cc2ccccc2)C1c1cccc([N+](=O)[O-])c1 (centres undefined) [Nicardipine hydrochloride] | 1.01 (inactive)
CC(C)OC(=O)C(C)(C)Oc1ccc(C(=O)c2ccc(Cl)cc2)cc1 [Fenofibrate] | 0.961 (inactive)
N=C(N)NCC1COC2(CCCCC2)O1 (centres undefined) [Guanadrel sulfate] | 0.967 (inactive)
O=C(CCCN1CCC(O)(c2ccc(Cl)cc2)CC1)c1ccc(F)cc1 [Haloperidol] | 0.951 (inactive)
O=C(NCC(O)CO)c1c(I)c(C(=O)NCC(O)CO)c(I)c(N(CCO)C(=O)CO)c1I (centres undefined) [Ioversol] | 1.06 (inactive)
CC(=O)O[C@H]1C[C@@H]2CC[C@@H]3[C@H](CC[C@@]4(C)[C@H]3C[C@H]([N+]3(C)CCCCC3)[C@@H]4OC(C)=O)[C@@]2(C)C[C@@H]1N1CCCCC1 [Vecuronium bromide] | 1.05 (inactive)
CN1CCCN=C1/C=C/c1cccs1 [Pyrantel tartrate] | 0.978 (inactive)

Structure (SMILES) | growth AUC normalised to DMSO control
CN[C@H](CC(C)C)C(=O)N[C@H]1C(=O)N[C@@H](CC(N)=O)C(=O)N[C@H]2C(=O)N[C@H]3C(=O)N[C@H](C(=O)N[C@H](C(=O)O)c4cc(O)cc(O)c4-c4cc3ccc4O)[C@H](O)c3ccc(c(Cl)c3)Oc3cc2cc(c3O[C@@H]2O[C@H](CO)[C@@H](O)[C@H](O)[C@H]2O[C@H]2C[C@](C)(N)[C@H](O)[C@H](C)O2)Oc2ccc(cc2Cl)[C@H]1O [Vancomycin hydrochloride] | 1.01 (inactive)
CCCNC(C)C(=O)Nc1c(C)csc1C(=O)OC (centres undefined) [Articaine hydrochloride] | 1.01 (inactive)
NC[C@@H]1O[C@@H](O[C@H]2[C@H](O)[C@@H](O[C@H]3O[C@H](CO)[C@@H](O)[C@H](N)[C@H]3O)[C@H](N)C[C@@H]2N)[C@@H](O)[C@H](O)[C@H]1O [Kanamycin A sulfate] | 0.976 (inactive)
COC(=O)Nc1nc2cc(C(=O)c3ccc(F)cc3)ccc2[nH]1 [Flubendazol] | 1.02 (inactive)
CCOC(=O)/C=C(C)/C=C/C=C(C)/C=C/c1c(C)cc(OC)c(C)c1C [Etretinate] | 1.03 (inactive)
CCC(NC(C)C)C(O)c1ccc(O)c(O)c1 (centres undefined) [Isoetharine mesylate salt] | 1.01 (inactive)
Nc1c2c(nc3ccccc13)CCCC2 [Tacrine hydrochloride] | 1.01 (inactive)
CN1CCCC(n2nc(Cc3ccc(Cl)cc3)c3ccccc3c2=O)CC1 (centres undefined) [Azelastine hydrochloride] | 0.994 (inactive)
CC1(C)O[C@@H]2C[C@H]3[C@@H]4C[C@H](F)C5=CC(=O)C=C[C@]5(C)[C@@]4(F)[C@@H](O)C[C@]3(C)[C@]2(C(=O)CO)O1 [Fluocinolone acetonide] | 0.995 (inactive)
CO[C@@]1(NC(=O)C2SC(=C(C(N)=O)C(=O)O)S2)C(=O)N2C(C(=O)O)=C(CSc3nnnn3C)CS[C@@H]21 (some centres undefined) [Cefotetan] | 0.0395 (active)
CCc1cccc2c3c([nH]c12)C(CC)(CC(=O)O)OCC3 (centres undefined) [Etodolac] | 1.02 (inactive)
Nc1nc(N)nc(-c2cc(Cl)ccc2Cl)n1 [Irsogladine maleate] | 1.01 (inactive)
C#C[C@]1(OC(C)=O)CC[C@H]2[C@@H]3CCC4=CC(=NO)CC[C@@H]4[C@H]3CC[C@@]21CC (mixture of isomers) [Norgestimate] | 0.908 (inactive)
CCCCCCCCNC(C)C(O)c1ccc(SC(C)C)cc1 (centres undefined) [Suloctidil] | 0.986 (inactive)
CS(=O)(=O)c1ccc(C2=C(c3ccccc3)C(=O)OC2)cc1 [Rofecoxib] | 0.964 (inactive)
OC(CCN1CCCCC1)(c1ccccc1)c1ccccc1 [Pridinol methanesulfonate salt] | 0.999 (inactive)
C=CCc1ccccc1OCC(O)CNC(C)C (centres undefined) [Alprenolol hydrochloride] | 1.06 (inactive)
CCCCCN(CCCCC)C(=O)C(CCC(=O)O)NC(=O)c1ccc(Cl)c(Cl)c1 (centres undefined) [Lorglumide sodium salt] | 0.982 (inactive)
COc1ccc2c(c1)C(=O)N(CCc1ccc(S(=O)(=O)NC(=O)NC3CCCCC3)cc1)C(=O)C2(C)C [Gliquidone] | 0.998 (inactive)
